Results taken from PubChem BioAssay (Tox21).
Inconclusive results are not listed. Entries that show only a call come without a potency. Active and inactive are the calls of the source. The call rests on the fitted dose curve. Peptide text beside a SMILES is read from it.

Each compound was assayed against 5-hydroxytryptamine receptor 2A (Homo sapiens) (UniProt P28223) (assay: 5-hydroxytryptamine receptor 2A (HTR2A) small molecule agonists, cell-based qHTS assay (AID 1963587; further: nearly all actives have a fitted effect of over 30% in size)). Conditions: HTR2A-CHO cells, calcium flux fluorescence, agonist mode; series mostly up to 76.8 µM; activation: at the top concentration.
Excerpt: National Center for Advancing Translational Sciences [NCATS]
Division of Preclinical Innovation [DPI]
U.S. Environmental Protection Agency [EPA]
National Institutes of Environmental Health Sciences [NIEHS]
National Toxicology Program [NTP]
U.S. Food and Drug Administration [FDA]
The HTR2A receptor is a subtype of the 5-HT2 receptor that belongs to the serotonin receptor family and is a G protein-coupled receptor (GPCR). The HTR2A-CHO cell line stably expressing human 5-hydroxytryptamine receptor 2A (HTR2A) can be used for screening agonists of interactions between 5-HT2 and its ligands. The HTR2A-CHO calcium flux assay is a homogeneous fluorescence-based assay for detecting the intracellular calcium level using FDSS kinetic plate reader system.
HTR2A-CHO cells were dispensed at 2000 cells/3uL/well in 1536-well black-clear bottom plates using a Multidrop Dispenser. After the assay plates were incubated at a 37 C/5% CO2 incubator for 18 h, 3 uL of Dye Loading Buffer was transferred to the assay plate by a Flying Reagent Dispenser. The assay plates were incubated at 37 C for 1h. For agonist mode, 23 nL of compounds dissolved in DMSO, positive controls or DMSO only was transferred to the assay plate by a pin tool. The fluorescence intensity in the plates was measured using FDSS 7000EX kinetic plate reader for 2 min at 1 sec intervals.
Potency means the concentration at half of the fitted maximal effect.

Chain of 5-hydroxytryptamine receptor 2A (Homo sapiens) (P28223 whole entry, looked up): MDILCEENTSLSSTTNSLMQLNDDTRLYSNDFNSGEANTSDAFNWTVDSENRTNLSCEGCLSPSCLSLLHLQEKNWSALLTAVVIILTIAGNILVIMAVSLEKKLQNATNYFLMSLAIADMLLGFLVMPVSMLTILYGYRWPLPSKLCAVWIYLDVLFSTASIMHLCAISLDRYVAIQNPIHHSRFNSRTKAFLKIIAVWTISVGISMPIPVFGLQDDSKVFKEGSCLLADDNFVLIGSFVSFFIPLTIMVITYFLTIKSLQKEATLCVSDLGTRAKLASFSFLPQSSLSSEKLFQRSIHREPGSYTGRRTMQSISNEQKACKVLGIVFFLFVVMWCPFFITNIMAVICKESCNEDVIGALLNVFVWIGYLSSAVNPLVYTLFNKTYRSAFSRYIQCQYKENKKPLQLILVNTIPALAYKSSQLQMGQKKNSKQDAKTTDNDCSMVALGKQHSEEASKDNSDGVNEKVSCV

**Q.** With `Nc1ccc(S(=O)(=O)Nc2cnc3ccccc3n2)cc1` as the compound, how does the Potency read?
**A.** inactive

**Q.** With `CNC[C@H](O)[C@@H](O)[C@H](O)[C@H](O)CO` as the compound, how does the Potency read?
**A.** inactive

**Q.** `Fc1ccc(Br)cc1` was tested. Which Potency did it give?
**A.** inactive

**Q.** With `OC1C(O)C(O)C(O)C(O)C1O` (stereo not given) as the compound, how does the Potency read?
**A.** inactive

**Q.** Which Potency does the source give for `O=C1OC2(c3ccccc31)c1cc(I)c(O)c(I)c1Oc1c2cc(I)c(O)c1I` here?
**A.** 31.3 µM (active) [middle of 4 runs]

**Q.** With `C=CCNCC=C` as the compound, how does the Potency read?
**A.** inactive

**Q.** For `CC(=O)CCC(=O)O`, which Potency is on record?
**A.** inactive

**Q.** Which “activation” value does the source give for `Oc1ccc(Cl)cc1Cc1cc(Cl)ccc1O` here?
**A.** 10.7% (inactive)

**Q.** With `O=C1C(N(CO)C(=O)NCO)N(CO)C(=O)N1CO` (stereo not given) as the compound, how does the Potency read?
**A.** inactive

**Q.** `CCOc1ccc(NC(=O)CC(C)O)cc1` (stereo not given) was tested. Which Potency did it give?
**A.** inactive

**Q.** `CC/C=C(\C(=O)N[C@@H]1C(=O)N2C(C(=O)OCOC(=O)C(C)(C)C)=C(COC(N)=O)CS[C@H]12)c1csc(N)n1` was tested. Which Potency did it give?
**A.** inactive

**Q.** `CC1=CCC2CC1C2(C)C` (stereo not given) was tested. Which Potency did it give?
**A.** inactive

**Q.** How did the Potency turn out when `C=C(C)C(=O)O[C@H]1C[C@@H]2CC[C@@]1(C)C2(C)C` was run?
**A.** inactive

**Q.** With `c1ccc2c(c1)ccc1cc3c(ccc4ccccc43)cc12` as the compound, how does the Potency read?
**A.** inactive

**Q.** For `O=C(O)c1ccccc1C(=O)O`, which Potency is on record?
**A.** inactive

**Q.** Which Potency does the source give for `C/C=C(C)/C=C/C=C(C)C` here?
**A.** inactive

**Q.** Which Potency does the source give for `CC1=C(/C=C/C(C)=C/C=C/C(C)=C/CO)C(C)(C)CCC1` here?
**A.** inactive

**Q.** With `CN(C)C` as the compound, how does the Potency read?
**A.** inactive

**Q.** For `COC(=O)CCCC(=O)OC`, which Potency is on record?
**A.** inactive

**Q.** `O=C(O)c1[nH]n(-c2ccc(S(=O)(=O)O)cc2)c(=O)c1N=Nc1ccc(S(=O)(=O)O)cc1` was tested. Which Potency did it give?
**A.** inactive

**Q.** `C=C(C)C(=O)OCC(CC)(COC(=O)C(=C)C)COC(=O)C(=C)C` was tested. Which Potency did it give?
**A.** inactive

**Q.** `C[Si](C)(C)O[Si](C)(C)C` was tested. Which Potency did it give?
**A.** inactive

**Q.** With `CCCCNS(=O)(=O)c1ccccc1` as the compound, how does the Potency read?
**A.** inactive

**Q.** For `N#Cc1ccccc1`, which Potency is on record?
**A.** inactive

**Q.** Which Potency does the source give for `Cc1cc(=O)[nH]c(=S)[nH]1` here?
**A.** inactive

**Q.** Which Potency does the source give for `C1COCCN1` here?
**A.** inactive

**Q.** `O=S1(=O)CCCO1` was tested. Which Potency did it give?
**A.** inactive

**Q.** How did the “activation” value turn out when `CCCCCCC=O` was run?
**A.** 2.42% (inactive)

**Q.** Which Potency does the source give for `c1ccc(OCCOc2ccccc2)cc1` here?
**A.** inactive

**Q.** With `CC(C)[C@@H]1CC[C@@H](C)C[C@H]1O` as the compound, how does the Potency read?
**A.** inactive

**Q.** How did the Potency turn out when `COC(=O)[C@H](Cc1ccccc1)NC(=O)[C@@H](N)CC(=O)O` (H-Asp-Phe-OMe) was run?
**A.** inactive

**Q.** With `CCC[C@H](N[C@@H](C)C(=O)N1[C@H](C(=O)O)C[C@@H]2CCCC[C@@H]21)C(=O)OCC` as the compound, how does the Potency read?
**A.** inactive

**Q.** Which Potency does the source give for `COC(=O)c1ccccc1` here?
**A.** inactive

**Q.** For `C=CCNC(N)=S`, which Potency is on record?
**A.** inactive

**Q.** How did the Potency turn out when `CC(C)[N+](C)(CCOC(=O)C1c2ccccc2Oc2ccccc21)C(C)C` was run?
**A.** inactive

**Q.** How did the Potency turn out when `OCCOCCOCCO` was run?
**A.** inactive

**Q.** Which Potency does the source give for `CCCCCCC(=O)O` here?
**A.** inactive

**Q.** Which Potency does the source give for `C/C=C/c1ccc(OCC)c(O)c1` here?
**A.** inactive

**Q.** With `CCC(O)OC(O)CC` (stereo not given) as the compound, how does the Potency read?
**A.** inactive

**Q.** Which Potency does the source give for `CC(=O)OC(C)(C)C1CC=C(C)CC1` (stereo not given) here?
**A.** inactive
